# Screening data as filed in PubChem BioAssay.
# Autofluor counter – flagged as autofluorescent in microsphere protease counterscreen; fluorescence intensity (test concentration not listed); AID 624483; 360,000 compounds, 3.1% hits; compound autofluorescence counterscreen, microsphere flow cytometry; stronger effect = higher value; in the data active means fluorescence intensity above about 16000; inconclusive means no clear call, values can overlap the other calls
# BoNT F protease – BoNT/F light chain protease inhibitors, primary screen, biochemical, flow cytometry, MLPCN library; Multiplex microsphere protease cleavage assay; 360,000 compounds, 0.22% hits; inhibition, % at 10 µM; AID 588497, 2011; Botulinum neurotoxin type F light chain protease (Clostridium botulinum); in the data active means inhibition above about 35%, passing the limit was not always enough; inconclusive means no clear call, values can overlap the other calls; further: plate controls were buffer without enzyme for full effect and enzyme alone for no effect
# Anthrax LF prot – Bacillus anthracis LF protease inhibitors, primary screen, biochemical, multiplex microsphere, MLPCN library. Lethal factor (Bacillus anthracis), P15917. multiplex microsphere protease cleavage assay. inhibition, % at 10 µM. 360,000 compounds, 0.12% hits. AID 588501, 2011; further: plate controls were buffer without enzyme for full effect and enzyme alone for no effect
# MazF activator – activators of E. coli MazEF toxin-antitoxin RNase, primary screen, biochemical, fluorescence, uHTS. Endoribonuclease toxin MazF (Escherichia coli (strain K12)), P0AE70. FAM/BHQ RNA-DNA oligo cleavage fluorescence, 5 h. activation, % at 20 µM. 350,000 compounds, 0.32% hits. AID 504720, 2011; in the data active means activation above about 50%
# PfHsp40 rescue – rescue of yeast from PfHsp40 toxicity, primary screen, S. cerevisiae, ATP luminescence | S. cerevisiae expressing PfHsp40, growth rescue | growth rescue, % at 12.5 µM | 340,000 compounds, 0.68% hits; in the data active means growth rescue above about 28%, passing the limit was not always enough; inconclusive means no clear call, values can overlap the other calls;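 further: yeast W303a lacking pdr1 and pdr3 grown in galactose medium; growth measured after three days at 30 °C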
# BoNT A protease – BoNT/A light chain protease inhibitors, primary screen, biochemical, flow cytometry, MLPCN library | AID 588499, 2011 | inhibition, % at 10 µM | 360,000 compounds, 0.17% hits | multiplex microsphere protease substrate cleavage; further: plate controls were buffer without enzyme for full effect and enzyme alone for no effect
# Active calls of the source: *; u = inconclusive; x = no result shown. A selection: hits, their analogues and other compounds. The true share with any hit is near 4.3%. Unless noted, no stated cut-off is given here; in the data, active means inhibition above about 30%; inconclusive means no clear call, values can overlap the other calls; inactive means below that.
SMILES,Autofluor counter,BoNT F protease,Anthrax LF prot,MazF activator,PfHsp40 rescue,BoNT A protease
CC1CCN(CC(=O)Nc2ccc(S(=O)(=O)NC3CC3)cc2)CC1,5090,-2,-2,-3,0,0
O=C(CC(=O)c1ccccc1O)c1cccc(F)c1,2042,-10,-3,1,1,0
NC(=O)C1C2CCC(C2)C1C(N)=O (stereo not drawn),3898,2,-2,-5,-1,0
O/N=C1\CCCc2oc3c(c21)CCCC3,19892*,2,-1,9,2,1
O=C(NCCCN1CCOCC1)c1cc(-c2ccc(Br)cc2)on1,18589*,14,-16,-17,3,15
Cc1ccn2c(C(=O)N/N=C\c3cccs3)c(C)nc2c1,21815*,0,2,5,-2,2
Nc1c(C(=O)N/N=C/c2ccc([N+](=O)[O-])cc2)sc2nnc(-c3ccccc3)c(-c3ccccc3)c12,x,x,x,12,x,x
COc1cccc(C(=O)N(Cc2nc(-c3ccc(C)cc3)no2)C(C)C)c1,23492*,-1,-3,-4,1,u
NC(=O)C1CCN(C(=O)c2ccc(Cl)c(S(=O)(=O)N3CCCCCC3)c2)CC1,3570,-8,-10,-6,-1,0
CCNc1nc(CC)nc2c1oc1ccccc12,21864*,5,-10,1,-1,4
COCc1ccc(CN2CCCC(C(=O)Nc3ccc(-c4cccc(OC)c4)cc3)C2)o1 (stereo not drawn),5337,-1,0,-6,1,1
CCN(C(=O)CSc1nc2ccccc2[nH]1)C1CCS(=O)(=O)C1 (stereo not drawn),5741,2,-2,2,-1,-3
Cc1c(NC(=O)CSc2nnnn2-c2ccc(O)cc2)c(=O)n(-c2ccccc2)n1C,23720*,-4,-2,1,-1,u
CCOC(=O)/C(=N/Nc1ccc(Br)cc1)N1CC(C)OC(C)C1 (stereo not drawn),3052,0,-7,-15,36*,-1
CCCc1nc(SCC(=O)N2CCC(Cc3ccccc3)CC2)c2c(=O)n(C)c(=O)n(C)c2n1,4488,-11,2,1,184*,0
CC(=O)c1cccc(OCC(=O)NC2CCCCCC2)c1,5145,-2,-4,5,1,1
CCCn1c(-c2cccnc2Cl)nc2cc(Cl)c(Cl)cc21,21449*,-1,0,1,1,-1
O=C(C1=NN[C@@H]2C(=O)N(c3cccc(C(F)(F)F)c3)C(=O)[C@H]12)c1ccc2ccccc2n1,2689,-1,-3,96*,8,1
c1nc2sc3c(c2c2nnnn12)CCCC3,12972,5,-2,-1,2,1
COc1cc([N+](=O)[O-])cc(/C=N/NC(=O)c2cncc(Br)c2)c1O,3889,0,0,-7,780*,-1
Cc1ccc(C(=O)Nn2c(O)c(C=C3N=c4ccccc4=N3)sc2=S)cc1,6339,64*,69*,-3,-1,78*
O=C(Nc1ccccc1)N(c1ccccc1)C1C=CS(=O)(=O)C1 (stereo not drawn),4412,-13,-1,9,x,0
O=C(Nc1ccc2c(c1)OCCO2)C1c2ccccc2OCC(=O)N1C1CC1 (stereo not drawn),5702,1,-4,x,x,1
COc1ccc(NC(=O)C2CCN(c3nc(C)cc(C)n3)CC2)cc1,9347,7,16,-10,-1,1
Cc1ccccc1OCC(O)Cn1c(SC(C)C)nc2c1c(=O)[nH]c(=O)n2C (stereo not drawn),5939,0,1,6,0,0
O=C(c1ccco1)n1nc(-c2ccco2)nc1SCc1ccccc1,21774*,5,2,-7,1,3
Cc1ccccc1-c1csc(C(O)(c2ccccc2)C(F)(F)F)n1 (stereo not drawn),2915,1,2,x,x,1
O=C(O)c1cc2ccccc2c2cc(Br)ccc12,4137,u,-12,7,-1,-3
O=C(Nc1cccc2ccccc12)c1nn(C23CC4CC(CC(C4)C2)C3)cc1[N+](=O)[O-],24019*,-4,-2,9,-1,-2
